Bioassay records from PubChem.
Only some compounds are listed: those with a hit (about 19% of all), similar ones and a draw of the others.
HT1080NT lethal: kills 2HG-producing HT-1080-NT fibrosarcoma cells | HT-1080-NT fibrosarcoma viability, CellTiter-Glo ATP luminescence, 48 h | Potency, µM (highest dose often 46.1 µM), without a hit: at the top dose activity, negative = less viability, hits mostly cytotoxic | 360,000 tested, 1.6% active | AID 686970;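 note: NT is the 2HG producing partner of a matched IDH1 knockdown line; potency is the fitted concentration of half-maximal effect; 0% = DMSO-treated cells and -100% = media-only wells without cells; nearly all actives have a fitted effect of over 55% in size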
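HT-1080-NT fibrosarcoma cells (2HG-overproducing), 750 cells/well in RPMI with 5% FBS, dosed after 2 h and incubated 48 h at 37C. CellTiter-Glo luminescence normalized to DMSO and no-cell wells; concentration-response curves fitted and classed.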
HT1080 IDH1KD tx: toxicity to HT-1080 IDH1 knockdown cells (counter line) | AID 686971 | 360,000 tested, 2% active | Potency, µM (highest dose often 46.1 µM), for inactives: at the highest dose activity, negative = toxicity, hits mostly cytotoxic | HT-1080 IDH1 knockdown viability, ATP luminescence, 48 h;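 note: potency is the fitted concentration of half-maximal effect; 0% = DMSO wells and -100% = cell-free medium wells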
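Cytotoxicity counter-line: IDH1KD HT-1080, 48 h, CellTiter-Glo. Curves classed by r2, magnitude and activity.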
TDP1 cell CPT: growth inhibition of DT40 Tdp1-/-;hTDP1 cells with camptothecin (screen for TDP1 inhibitors); Potency, µM (doses to about 46.2 µM), for inactives: at the top dose activity change, negative = growth inhibition, actives largely listed as inhibitors; chicken DT40 Tdp1-/-;hTDP1 cells + 20 nM CPT, ATP luminescence, 48 h; 420,000 tested, 12% active; note: potency is the fitted concentration of half-maximal effect; nearly all actives have a fitted effect of over 55% in size
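Cell growth measured by CellTiter-Glo luminescence after a minimum 48 h, 37 C compound exposure with 20 nM CPT in Tdp1-knockout DT40 cells stably expressing hTDP1, seeded 400/well; qHTS titration format.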
IL-1B inflam inh: inhibitors of inflammasome signaling (IL-1 beta secretion). THP-1 LPS/ATP IL-1B secretion, AlphaLISA, 16 h; active compounds read low. activity change, % at 57.5 µM. 360,000 tested, 4.7% active; in the data active = activity change below about -50%; inconclusive = mostly about -30% to -49%
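Secreted IL-1B measured by AlphaLISA bead assay after 16 h compound exposure of THP-1 cells; compounds (final up to 57.5 uM) added 1 h before LPS (250 ng/mL) and ATP (1.25 mM) stimulation; lower signal means less secretion.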
TDP1 cell noCPT: qHTS for Inhibitors of human tyrosyl-DNA phosphodiesterase 1 (TDP1): qHTS in cells in absence of CPT | DT40 Tdp1-/- hTDP1 cells, no CPT, ATP luminescence, 48 h | Potency, µM (series often up to 46.2 µM), without a hit: at the top dose activity change, negative = growth inhibition, usual class: inhibitors | 420,000 tested, 15% active; note: potency is the fitted concentration of half-maximal effect; nearly all actives have a fitted effect of over 55% in size
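Luminescent ATP content (CellTiter-Glo) served as the growth readout. Knockout chicken DT40 cells expressing human TDP1 were exposed to compounds without camptothecin for a minimum 48 hr at 37 °C.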
uPA generation: cell surface uPA generation inhibition. cell surface uPA generation assay, qHTS. Potency, µM (titrated, usually from 38.3 µM), for the others: at the top dose activity change, negative = inhibition, actives largely listed as inhibitors. 330,000 tested, 0.31% active; active = well fitted inhibition curve with a large enough effect; inconclusive = small, poorly fitted or top-dose-only effect; inactive = no such curve, though single readings can be large or run the other way; tested in mouse RAW 264.7 cells; note: potency is the fitted concentration of half-maximal effect; nearly all actives have a fitted effect of over 55% in size
Active calls of the source: *; ? = inconclusive; / = no result shown; [ ] = dose if it differs, or a comment. Unless noted, calls come from the whole dose curve; as a rule, active = well fitted curve in the direction sought with a large enough effect; inconclusive = small, poorly fitted or top-dose-only effect, or another doubt; inactive = no such curve, though single readings can be large; an effect the other way counts as inactive or inconclusive. Unless noted, % is set by controls: 0 for no effect and ±100 for the full control effect.

SMILES	HT1080NT lethal	HT1080 IDH1KD tx	TDP1 cell CPT	IL-1B inflam inh	TDP1 cell noCPT	uPA generation
Cc1ccc(S(=O)(=O)N2[C@@H](c3ccc(C(C)C)cc3)C(C(=O)O)=C[C@H]2C(C)(C)C)cc1	-3%	-12%	?	165	-29%	4%
Cc1cc(N2CCN(C/C=C/c3ccccc3)CC2)n2ncnc2n1	0%	-8%	16µM*	-21	10µM*	-9%
O=C(NC1CCN(Cc2ccccc2)CC1)c1cncc(Br)c1	-3%	-1%	?	-8	-4%	7%
CCOC(=O)C1=CCN(S(=O)(=O)c2ccc(F)cc2)C1c1ccccc1 (configuration not stated)	2%	6%	?	45	21µM*	/
Cc1c(C)n(Cc2ccc(F)cc2)c2ccc(C(=O)NCCCN3CCOCC3)cc12	-18%	?	?	-26	16µM*	-3%
COc1ccc(Nc2c(-c3ccco3)nc3ccc(C)cn23)cc1	-3%	-2%	-21%	7	-15%	10%
Cc1c(NC(=O)Nc2ccc(Br)cc2F)sc2nc3n(c(=O)c12)CCC(C)CC3 (configuration not stated)	/	/	3.7µM*	/	?	/
N=C(N)SCc1nc2ccccc2c(=O)n1-c1ccccc1Cl	19%	11%	26µM*	?	21µM*	-4%
Fc1ccccc1CNCC1CCCO1 (configuration not stated)	9%	1%	1%	6	2%	0%
COc1ccc(CCNC(=O)Cn2cc(S(=O)(=O)Cc3cccc(Cl)c3)c3ccccc32)cc1OC	/	/	?	/	18µM*	/
O=C(N=C1c2ccccc2CN1c1ccccc1)c1cccc([N+](=O)[O-])c1	-3%	0%	-13%	-4	12µM*	-3%
CC(=O)Nc1nc2n(n1)C(c1ccc(F)cc1)C=C(c1ccccc1)N2 (configuration not stated)	-1%	-2%	?	3	18µM*	1%
COc1ccc(CNC(=O)COC(=O)c2cc(C)oc2C)cc1	-2%	0%	-2%	-17	-21%	/
O=c1[nH]c2ccccc2nc1/C=C/c1ccc(Cl)cc1	20%	13%	13µM*	6	23µM*	-3%
Cc1ccc(N(CC(=O)N2CCCCCC2)S(=O)(=O)c2ccccc2)cc1	-2%	-2%	-15%	-11	?	-7%
O=C(Nc1cccc(F)c1)N1CC=C(n2c(=O)[nH]c3ccccc32)CC1	-8%	-1%	?	-59*	?	1%
O=C(NCCc1ccccc1Cl)C1CC(=O)N(C2CCCCC2)C1 (configuration not stated)	-1%	-10%	9%	-13	-13%	3%
Cc1ccc(C(=O)Nc2ccc3nc(SCC(=O)N4CCCc5ccccc54)sc3c2)cc1	/	/	12µM*	/	7.3µM*	/
Cc1cc(C)n(-c2ccc(C(=O)Nc3ccc(C)c(S(=O)(=O)N(C)C)c3)cc2)n1	?	?	?	-78*	?	-13%
CSc1nc(NCc2ccco2)c2ccccc2n1	-7%	?	?	-13	?	6%
CC(=O)Nc1ccc(Nc2nnc(-c3ccc(C)c(S(=O)(=O)NCCO)c3)c3ccccc23)cc1	-8%	0%	5%	?	3%	12%
O=C(Nc1ccncc1)c1ccc2c(c1)OCCO2	1%	-10%	?	2	?	-4%
CCOC(=O)C(CC)Sc1nnc2c3cc(C)ccc3n(C)c2n1 (configuration not stated)	-13%	-6%	?	-1	?	-3%
C[C@@H](NC(=O)c1nc[nH]c1C(=O)NCCCCCNC(=O)OC(C)(C)C)c1ccccc1	-7%	-8%	26µM*	7	?	22%
Oc1ccc(Nc2nc(Cl)nc(NCc3ccco3)n2)cc1	-7%	-5%	-5%	-109*	?	-6%
SMILES	HT1080NT lethal	HT1080 IDH1KD tx	TDP1 cell CPT	IL-1B inflam inh	TDP1 cell noCPT	uPA generation
CC(C)Cc1nnc(NC(=O)CCS(=O)(=O)c2ccc(Cl)cc2)s1	-2%	4%	21µM*	13	?	-9%
COc1ccccc1CCNC(=O)Cn1ccc2cc(S(=O)(=O)N3CCC(C)CC3)ccc21	-18%	-4%	?	?	?	-4%
COc1ccc2nc(C)cc(SCC(=O)N/N=C/c3cccc4ccccc34)c2c1	11µM*	6.3µM*	7.1µM*	-56*	13µM*	/
O=c1[nH]cc(C(F)(F)F)cc1NS(=O)(=O)c1ccccc1[N+](=O)[O-]	7%	3%	0%	15	-19%	0%
O=C(NNc1nc(-c2ccccc2)c2cc(Br)ccc2n1)c1ccc(S(=O)(=O)N2CCOCC2)cc1	-4%	-4%	?	-51*	?	2%
CN1CCN(C(=O)C[C@@H]2CC[C@@H]3[C@H](COC[C@@H](O)CN3Cc3cccc(Cl)c3)O2)CC1	17%	14%	-24%	12	-20%	/
COC(=O)[C@@]1(C(C)C)N=C(c2cc(OC)c(OC)c(OC)c2)[C@]2(O1)C(=O)Nc1ccccc12	3%	1%	-5%	0	?	/
CCOc1cccc(NC(=O)C2CC(=O)N(C)C(=Nc3cccc(F)c3)S2)c1 (configuration not stated)	-30%	?	?	2	18µM*	1%
COc1ccccc1NC(=O)N[C@@H](Cc1c[nH]c2ccccc12)C(=O)NN	-1%	6%	-2%	-1	?	1%
COc1c(Cl)cc(-c2noc(C)c2C(=O)NCCc2ccc(C)cc2)cc1Cl	0%	2%	-1%	-15	?	-60%
CCOC(=O)[C@]12CCCC=C1N(CCC1=CCCCC1)C(=O)[C@H](CC(=O)NCc1ccccc1)C2	?	?	?	-8	16µM*	/
CCOc1ccccc1N1CC(c2nc3ccccc3n2CCCOc2ccccc2)CC1=O (configuration not stated)	/	/	-24%	/	?	/
Cc1cc(N2O[C@H]3C=C[C@@H]2C3)no1	2%	8%	10%	15	-4%	-4%
